This note sets out measurements from PubChem BioAssay (Tox21).

Values joined by “and” are separate entries in the source; they are usually repeats but may differ in a detail not shown here. Equal entries are not always repeated. Inconclusive results are not listed. Some structures have more than one record in an assay (separate samples or runs), and their calls can disagree. Active and inactive are the calls of the source. Calls come from the whole dose curve; as a rule, active = well fitted curve in the direction sought with a large enough effect in the repeat runs; inconclusive = weak or mixed curves; inactive = no such curve, though single readings can be large; an effect the other way counts as inactive or inconclusive.

Experiment [1] in a line: qHTS RealTime-Glo MT Cell Viability Assay in HepG2 cells - 8 hour (AID 1224873). Note: nearly all actives have a fitted effect of over 55% in size. Note: potency is the fitted concentration of half-maximal effect. The procedure, abridged: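 HepG2 cells (600/well) mixed with RealTime-Glo MT reagent, settled 5 h at 37 C/5% CO2 before compound addition. Nonlytic NanoLuc luminescence from viable-cell prosubstrate reduction read repeatedly during 40 h treatment at 37 C.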
Background: In qHTS, concentration-response curves come from the screen itself.

A short description of experiment [2]: qHTS RealTime-Glo MT Cell Viability Assay in HEK293 cells - 40 hour (AID 1224874). Note: nearly all actives have a fitted effect of over 50% in size. Note: potency is the fitted concentration of half-maximal effect. To be noted: RealTime-Glo luminescence; max response: stronger effect = lower value. In a few lines: (§1)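 qHTS format; HEK293 cells with NanoLuc/prosubstrate reagent, 37 C/5% CO2 for 5 h pre-dosing; compounds 23 nL in DMSO; luminescence at each time point reflects viable cells.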
The nature of experiment [3]: A CellTox Green Cytotoxicity Assay to monitor cytotoxicity in HEK293 cells - 24 hour (AID 1224875). Note: nearly all actives have a fitted effect of over 45% in size. Note: potency is the fitted concentration of half-maximal effect. In a few lines:
(§2)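 Each value comes from one timepoint of a single continuous run in which HEK293 cells with CellTox Green were exposed to compound for up to 40 h at 37 C, dye fluorescence rising with cell death.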

A short description of experiment [4]: A CellTox Green Cytotoxicity Assay to monitor cytotoxicity in HepG2 cells - 16 hour (AID 1224876). Note: nearly all actives have a fitted effect of over 45% in size. Note: potency is the fitted concentration of half-maximal effect. The procedure, abridged:
(§3)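 Continuous culture of HepG2 cells with a membrane-impermeant DNA dye; rising fluorescence marks dead cells. Compound exposure lasted up to 40 h at 37 C, with reads every 8 h from 0 h.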

Experiment [5] can be described thus: qHTS RealTime-Glo MT Cell Viability Assay in HepG2 cells - 32 hour (AID 1224877). Note: nearly all actives have a fitted effect of over 55% in size. In a few lines: (§4)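 HepG2 cells (600/well) were dispensed with RealTime-Glo reagents, incubated 5 h at 37 °C, then treated with compounds in DMSO for up to 40 h. Nonlytic NanoLuc luminescence reflecting viable cells was read at each stated time point.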
A short description of experiment [6]: A CellTox Green Cytotoxicity Assay to monitor cytotoxicity in HepG2 cells - 24 hour (AID 1224878). Note: nearly all actives have a fitted effect of over 45% in size. Note: potency is the fitted concentration of half-maximal effect. The procedure, abridged:
as §3

Experiment [7] in a line: A CellTox Green Cytotoxicity Assay to monitor cytotoxicity in HepG2 cells - 40 hour (AID 1224879). Note: nearly all actives have a fitted effect of over 40% in size. Note: potency is the fitted concentration of half-maximal effect. In a few lines:
as §3

Experiment [8] in a line: qHTS RealTime-Glo MT Cell Viability Assay in HEK293 cells - 0 hour (AID 1224880). Note: nearly all actives have a fitted effect of over 45% in size. Note: potency is the fitted concentration of half-maximal effect. The procedure, abridged: as §1
Experiment [9] can be described thus: A CellTox Green Cytotoxicity Assay to monitor cytotoxicity in HEK293 cells - 32 hour (AID 1224881). Note: nearly all actives have a fitted effect of over 40% in size. Note: potency is the fitted concentration of half-maximal effect. In a few lines:
as §2

A short description of experiment [10]: A CellTox Green Cytotoxicity Assay to monitor cytotoxicity in HepG2 cells - 0 hour (AID 1224882). Note: nearly all actives have a fitted effect of over 35% in size. The procedure, abridged:
as §3

Experiment [11] can be described thus: A CellTox Green Cytotoxicity Assay to monitor cytotoxicity in HepG2 cells - 32 hour (AID 1224883). Note: nearly all actives have a fitted effect of over 50% in size. Note: potency is the fitted concentration of half-maximal effect. In a few lines: as §3
The nature of experiment [12]: qHTS RealTime-Glo MT Cell Viability Assay in HepG2 cells - 16 hour (AID 1224885). Note: nearly all actives have a fitted effect of over 50% in size. Note: potency is the fitted concentration of half-maximal effect. In a few lines:
as §4

Experiment [13] is described as follows: qHTS RealTime-Glo MT Cell Viability Assay in HEK293 cells - 24 hour (AID 1224886). Note: nearly all actives have a fitted effect of over 50% in size. Note: potency is the fitted concentration of half-maximal effect. The procedure, abridged: (§5)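 HEK293 cells seeded with NanoLuc/prosubstrate reagent, rested 5 h at 37 C, then dosed and kept at 37 C up to 40 h. Nonlytic real-time luminescence from viable cells read at 0, 8, 16, 24, 32 and 40 h.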
The nature of experiment [14]: qHTS RealTime-Glo MT Cell Viability Assay in HEK293 cells - 8 hour (AID 1224887). Note: nearly all actives have a fitted effect of over 50% in size. Note: potency is the fitted concentration of half-maximal effect. The procedure, abridged: as §1
The nature of experiment [15]: A CellTox Green Cytotoxicity Assay to monitor cytotoxicity in HEK293 cells - 16 hour (AID 1224888). Note: nearly all actives have a fitted effect of over 35% in size. Note: potency is the fitted concentration of half-maximal effect. The procedure, abridged:
as §2

The nature of experiment [16]: qHTS RealTime-Glo MT Cell Viability Assay in HepG2 cells - 0 hour (AID 1224889). Note: nearly all actives have a fitted effect of over 50% in size. In a few lines: as §4
Experiment [17] in a line: A CellTox Green Cytotoxicity Assay to monitor cytotoxicity in HepG2 cells - 8 hour (AID 1224890). Note: nearly all actives have a fitted effect of over 45% in size. Note: potency is the fitted concentration of half-maximal effect. In a few lines: as §3
Experiment [18] can be described thus: qHTS assay to identify small molecule antagonists of the estrogen receptor alpha (ER-alpha) signaling pathway using the BG1 cell line in the presence of 0.1 nM 17-beta-estradiol - cell viability counter screen (AID 1259241). Note: nearly all actives have a fitted effect of over 40% in size. Note: potency is the fitted concentration of half-maximal effect. The procedure, abridged: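 Measures cytotoxicity alongside the ER-alpha antagonist readout: VM7Luc4E2 cells, charcoal-stripped serum, 0.1 nM 17beta-estradiol final, 22 hr compound incubation at 37C, CellTiter-Fluor fluorescence.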

The nature of experiment [19]: qHTS RealTime-Glo MT Cell Viability Assay in HEK293 cells - 16 hour (AID 1224872). Note: nearly all actives have a fitted effect of over 50% in size. Note: potency is the fitted concentration of half-maximal effect. In a few lines:
as §5

Experiment [20] is described as follows: A CellTox Green Cytotoxicity Assay to monitor cytotoxicity in HEK293 cells - 8 hour (AID 1224884). Note: nearly all actives have a fitted effect of over 35% in size. Note: potency is the fitted concentration of half-maximal effect. In a few lines: as §2
% is set by controls: 0 for no effect and ±100 for the full control effect.

Take `CO[Si](CCCNc1ccccc1)(OC)OC`: the Potency entry in experiment [1], in experiment [3], in experiment [4], in [5], in experiment [6] and in experiment [7] was “inactive” throughout. In addition, the Potency result in experiment [8], in experiment [9], in [10], in [11], in [12] and in [13] was “inactive” each time. Besides, the Potency result in [14], in experiment [15], in [16], in experiment [17] and in experiment [18] was “inactive” in each case. Also, the max response in [2] was 16.6% (inactive).
With `CC(C)C(C)(C)C(C)(C)C(C)(C)S`, the Potency entry in [1], in [3], in experiment [4], in experiment [5], in experiment [6] and in [7] was “inactive” throughout. The Potency result in experiment [8], in experiment [10], in experiment [11], in experiment [12], in [13] and in experiment [17] was “inactive” throughout. Also, the Potency result in [18] is “inactive”. In experiment [2], the max response was 0.74% (inactive).
In the case of `Oc1ccc2c(c1)-c1ccccc1C2`, the Potency result in experiment [19], in [5], in experiment [8], in experiment [10], in experiment [20] and in [15] was “inactive” each time. Moreover, the Potency entry in experiment [16] is “inactive”. Besides, the Potency in experiment [6], in experiment [7] and in experiment [11] was 49 µM (active) in each case.
For the molecule `Cc1cc(C2CCCCC2)n(O)c(=O)c1`, the Potency entry in experiment [1], in experiment [3], in experiment [4], in experiment [5], in experiment [6] and in experiment [8] was “inactive” in each case. Also, the Potency entry in experiment [9], in experiment [10], in [11], in experiment [20], in experiment [12] and in [15] was “inactive” in each case. Moreover, the Potency result in experiment [16] and in [17] was “inactive” in each case. Moreover, the figures for the Potency in [2] and in [18] were 1.69 µM (active) and 11.9 µM (active), respectively.
In the case of `CCCCCCCCCCCCCCCS(=O)(=O)Oc1ccccc1`, the Potency entry in experiment [1], in experiment [3], in experiment [4], in [5], in [6] and in [7] was “inactive” each time. Moreover, the Potency result in experiment [8], in [9], in experiment [10], in experiment [12], in [15] and in [16] was “inactive” each time. Besides, the Potency entry in [17] and in experiment [18] was “inactive” throughout. Also, in [2], the max response is -18% (inactive).
On to `O=C1Cc2cc(CCN3CCN(c4nsc5ccccc45)CC3)c(Cl)cc2N1`, for which the Potency in [19] and in experiment [13] was 23.9 µM (active) in each case. Besides, the Potency result in [8], in experiment [10], in experiment [16], in experiment [17] and in experiment [18] was “inactive” each time.
In the case of `N=C1N=C(N)c2ccccc21`, the Potency entry in experiment [1], in [3], in experiment [4], in experiment [8], in experiment [9] and in [10] was “inactive” in each case. The Potency entry in [20], in experiment [14], in experiment [15], in [16], in experiment [17] and in [18] was “inactive” in each case. For the same molecule, the Potency was 24.5 µM (active) in [2], 43.6 µM (active) in [7] and 24.5 µM (active) in experiment [13].
On to `CCOc1nc2cccc(C(=O)OC(C)OC(=O)OC3CCCCC3)c2n1Cc1ccc(-c2ccccc2-c2nn[nH]n2)cc1` (stereo unspecified), for which the Potency in experiment [19] was 11 µM (active); in experiment [3], 34.6 µM (active); in experiment [6], 43.6 µM (active); in experiment [7], 43.6 µM (active); in experiment [9], 30.9 µM (active); in [13], 9.76 µM (active). For the same molecule, the Potency in experiment [15] is 34.6 µM (active). Moreover, the Potency result in experiment [18] was “inactive”.
On to `NC(=NCCCCCCN=C(N)/N=C(\N)Nc1ccc(Cl)cc1)/N=C(\N)Nc1ccc(Cl)cc1`, for which the Potency in [1] was 48.7 µM (active) and 44.4 µM (active) and inactive; in experiment [2] it was 6.88 µM (active) [middle of 5 runs]; in experiment [3], 24.4 µM (active) [middle of 4 runs]; in experiment [4], 19.8 µM (active) [middle of 4 runs]; in [6], 21.8 µM (active) [middle of 4 runs]; in [9] it was 19.4 µM (active) [middle of 4 runs]. For the same molecule, the Potency in experiment [20] is 35.3 µM (active) and 54.6 µM (active); in [12] it was 43.4 µM (active) and 31.5 µM (active) and 24.4 µM (active); in experiment [13] it was 10.9 µM (active) [middle of 5 runs]; in experiment [17] it was 54.6 µM (active). In addition, the Potency result in [8], in [10] and in [18] was “inactive” in each case.
Regarding `O=C(NOCC1CC1)c1ccc(F)c(F)c1Nc1ccc(I)cc1Cl`, the Potency result in experiment [1], in experiment [3], in [4], in experiment [9], in experiment [10] and in experiment [20] was “inactive” in each case. For the same molecule, the Potency entry in experiment [12], in [15], in experiment [16], in experiment [17] and in [18] was “inactive” throughout. The Potency in [2] is 23.9 µM (active); in [6], 0.0425 µM (active); in experiment [7], 0.107 µM (active); in experiment [8], 16.9 µM (active); in experiment [11], 0.0849 µM (active).
In the case of `Oc1cccc(-c2c3nc(c(-c4cccc(O)c4)c4ccc([nH]4)c(-c4cccc(O)c4)c4nc(c(-c5cccc(O)c5)c5ccc2[nH]5)CC4)C=C3)c1`, the Potency in [19] is 23.9 µM (active); in [13] it was 23.9 µM (active); in experiment [14], 23.9 µM (active); in experiment [18], 3.35 µM (active). Also, the Potency result in experiment [3], in [4], in experiment [5], in [6], in experiment [7] and in [8] was “inactive” throughout. Also, the Potency result in experiment [9], in experiment [10], in [11], in experiment [20], in experiment [15] and in experiment [16] was “inactive” in each case. Further, in experiment [17], the Potency result was “inactive”.
For the molecule `COc1cc(-c2ccc(N=C=O)c(OC)c2)ccc1N=C=O`, the Potency entry in experiment [1], in [3], in experiment [4], in experiment [5], in experiment [6] and in experiment [7] was “inactive” in each case. Moreover, the Potency entry in [8], in [10], in [11], in experiment [20], in [12] and in [13] was “inactive” in each case. The Potency result in [14], in experiment [15], in experiment [16], in experiment [17] and in experiment [18] was “inactive” in each case. Besides, in experiment [2], the max response is -10% (inactive).
Regarding `Nc1ccc(N)c2ccccc12`, the Potency in experiment [19] is 54.9 µM (active); in [4], 54.9 µM (active); in experiment [6], 54.9 µM (active); in [7] it was 54.9 µM (active); in experiment [11] it was 54.9 µM (active); in experiment [14], 24.5 µM (active). Further, in experiment [18], the Potency was 19.3 µM (active). For the same molecule, the Potency entry in experiment [3], in experiment [8], in [10], in experiment [20], in [15] and in experiment [16] was “inactive” each time. Also, the Potency result in experiment [17] was “inactive”.
